In PubChem BioAssay (Tox21):
Several values for one entry are separate records, joined by “and”; a condition that tells them apart may be missing. Equal entries are not always repeated. Inconclusive results are not listed. A call without a number means that no potency is given here. Activity calls are given as the source filed them. The call rests on the fitted dose curve; in most records, active means well fitted cell-killing curve with a large enough effect in the repeat runs; inconclusive means weak or mixed curves, or effect the other way; inactive means no such curve, though single readings can be large or run the other way.

Test: qHTS assay for identifying genotoxic compounds that show differential cytotoxicity against isogenic chicken DT40 cell lines with known DNA damage response pathways - Rev3 mutant cell line (AID 743014); further: nearly all actives have a fitted effect of over 55% in size
Conditions: chicken DT40 Rev3-/- viability, CellTiter-Glo, 40 h; series mostly up to 68.4 µM
Potency means the concentration at half of the fitted maximal effect.

Compound	Potency
COC(C)(C)C	inactive
CCOP(=S)(OCC)Oc1ncn(-c2ccccc2)n1	34.4 µM (active)
CC(Cl)(Cl)[N+](=O)[O-]	inactive
Cc1cnc[nH]1	inactive
CC1=C(C(=O)Nc2ccccc2)S(=O)(=O)CCO1	15.3 µM (active)
O=C1c2ccccc2C(=O)c2ccccc21	inactive
CC(C)CC#N	inactive
CNC(=O)Oc1ccc(N(C)C)c(C)c1	34.4 µM (active)
N#CC(Cl)(Cl)Cl	inactive
ClC(Cl)(Cl)C(Cl)(Cl)Cl	inactive
Cc1nc(N)nc(N)n1	inactive
c1cc[c]([Hg][c]2ccccc2)cc1	0.243 µM (active)
N#Cc1ccncc1	inactive
C[C@H]1CCC[C@H](O)CCCCCc2cc(O)cc(O)c2C(=O)O1	26.6 µM (active) and 27.5 µM (active)
Cc1ccccc1CO[C@@H]1C[C@@]2(C(C)C)CC[C@]1(C)O2	48.6 µM (active)
Nc1ccccc1Cl	inactive
CC1(C)COP(Oc2ccccc2)OC1	inactive
CCCCOP(=O)(O)OCCCC	inactive

Compound	Potency
O=C(O)c1ccc2[nH]cc(CCCCN3CC=C(c4ccccc4)CC3)c2c1	inactive
CCN(CC)C(C)C(=O)c1ccccc1 (stereo not given)	inactive
CCCCc1c(C)nc(NCC)[nH]c1=O	inactive
CN1CCC(O)(c2ccc(F)cc2)C(C(=O)c2ccc(F)cc2)C1 (stereo not given)	13.3 µM (active)
CCCCc1ccc(O)cc1	inactive
O=[N+]([O-])c1cccc2c([N+](=O)[O-])cccc12	inactive
COP(N)(=S)Oc1ccccc1C(=O)OC(C)C (stereo not given)	inactive
O=C(Nc1ccccc1)c1ccccc1I	27.3 µM (active)
COc1ncc(F)c2nc(S(=O)(=O)Nc3c(F)cccc3F)nn12	inactive
CCCSC(=O)N(CCC)CCC	inactive
CCC(=O)c1ccccc1	inactive
c1cc2c(c(N3CCNCC3)c1)OCCO2	inactive
COC(=O)C(c1ccccc1)C1CCCCN1 (stereo not given)	inactive
CCCCCCI	inactive
COc1cc(OC)nc(Oc2cccc(Oc3nc(OC)cc(OC)n3)c2C(=O)O)n1	inactive
CNC(=O)Oc1ccccc1C1OCCO1	inactive
C#C[C@]1(O)C=C[C@H]2[C@@H]3CCC4=CC(=O)CC[C@@H]4[C@H]3CC[C@@]21CC	26.6 µM (active)
